# Test results reported in PubChem BioAssay.
# Activity calls are given as the source filed them.
# What was measured:
# [1] = system: PRMT1 (protein arginine N-methyltransferase 1); assay: small molecules binding arginine methyltransferase PRMT1 – biochemical, small-molecule microarray, 635 nm fluorescence, primary screen (AID 1088); conditions: higher = more signal;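 also: binding of Prmt1 protein to compounds spotted on small-molecule microarray slides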
# [2] = growth effects on S. cerevisiae YJM789 – YJM789 clinical isolate, OD600, 24 h, basal, primary screen (AID 1089); conditions: higher = more signal, called active from +8 up or from −8 down;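 also: growth of clinical yeast isolate S. cerevisiae YJM 789 seeded 1000 cells per well; test concentration not given here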
# [3] = S. pombe growth modifiers, basal conditions – strain 972, OD600, 24 h, no modulator, primary screen (AID 1090);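 also: basal condition with compound alone and no growth modifier present; test concentration not given here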; conditions: S. pombe 972 growth, higher = more signal, called active from +8 up or from −8 down
# [4] = budding yeast growth modifiers under rapamycin – strain BY4716, OD600, 96 h, primary screen (AID 1091); also: test concentration not given here; conditions: S. cerevisiae BY4716 + rapamycin, higher = more signal, called active from +8 up or from −8 down
# [5] = biological target: Torsin-1A-interacting protein 2 (Homo sapiens) (UniProt Q8NFQ8); assay: small molecules binding lysate-expressed LULL1 – cell lysate, human LULL1 lysate, 635/667 nm fluorescence, primary screen (AID 1092); conditions: small-molecule microarray, hLULL1 lysate binding, 635 nm fluorescence; higher = more signal;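 also: probe is lysate of COS7 cells overexpressing human LULL1; score merges per-feature 667 nm fluorescence with signal-to-noise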
# Chain of Torsin-1A-interacting protein 2 (Homo sapiens) (Q8NFQ8 whole entry, looked up): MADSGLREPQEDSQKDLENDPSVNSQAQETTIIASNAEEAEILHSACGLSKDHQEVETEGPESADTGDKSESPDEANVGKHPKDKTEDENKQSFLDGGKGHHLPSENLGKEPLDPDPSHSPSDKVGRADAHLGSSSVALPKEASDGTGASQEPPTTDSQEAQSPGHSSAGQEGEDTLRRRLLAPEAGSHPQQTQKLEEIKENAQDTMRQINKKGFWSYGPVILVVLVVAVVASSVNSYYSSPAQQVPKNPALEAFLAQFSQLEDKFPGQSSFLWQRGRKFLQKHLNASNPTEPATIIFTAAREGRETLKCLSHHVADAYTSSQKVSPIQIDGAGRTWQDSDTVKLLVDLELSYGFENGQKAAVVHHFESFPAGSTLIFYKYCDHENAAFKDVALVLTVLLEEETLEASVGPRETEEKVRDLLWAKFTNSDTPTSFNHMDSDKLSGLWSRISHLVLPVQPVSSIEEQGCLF
# [6] = optical density change of DRC41 E. coli – strain DRC41, OD650, 24 h, E. coli filamentation project, primary screen (AID 1093);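 also: MC1000 strain lacking acrAB efflux and sulA so SOS filamentation is blocked; test concentration not given here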; conditions: E. coli DRC41 growth, higher = more signal, called active from +8 up or from −8 down
# [7] = probe aLefty2 binding to arrayed compounds – biochemical, biotinylated probe, 635/667 nm fluorescence, primary screen (AID 1094); conditions: small-molecule microarray, higher = more signal;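 also: score merges spot fluorescence near 667 nm with spot signal-to-noise ratio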
# [8] = system: Noggin (protein binding on small-molecule microarray); assay: small molecules binding Noggin protein – biochemical, 635/667 nm fluorescence, primary screen (AID 1095); conditions: 635 nm fluorescence, higher = more signal;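 also: score merges 667 nm feature fluorescence with signal to noise over triplicate slides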
# [9] = biological target: Neurogenic locus notch homolog protein 3 (Homo sapiens) (UniProt Q9UM47); assay: small molecules binding NOTCH3 protein – biochemical, 635/667 nm fluorescence, primary screen (AID 1096); conditions: small-molecule microarray, 635 nm fluorescence, higher = more signal
# Chain of Neurogenic locus notch homolog protein 3 (Homo sapiens) (Q9UM47 whole entry, looked up): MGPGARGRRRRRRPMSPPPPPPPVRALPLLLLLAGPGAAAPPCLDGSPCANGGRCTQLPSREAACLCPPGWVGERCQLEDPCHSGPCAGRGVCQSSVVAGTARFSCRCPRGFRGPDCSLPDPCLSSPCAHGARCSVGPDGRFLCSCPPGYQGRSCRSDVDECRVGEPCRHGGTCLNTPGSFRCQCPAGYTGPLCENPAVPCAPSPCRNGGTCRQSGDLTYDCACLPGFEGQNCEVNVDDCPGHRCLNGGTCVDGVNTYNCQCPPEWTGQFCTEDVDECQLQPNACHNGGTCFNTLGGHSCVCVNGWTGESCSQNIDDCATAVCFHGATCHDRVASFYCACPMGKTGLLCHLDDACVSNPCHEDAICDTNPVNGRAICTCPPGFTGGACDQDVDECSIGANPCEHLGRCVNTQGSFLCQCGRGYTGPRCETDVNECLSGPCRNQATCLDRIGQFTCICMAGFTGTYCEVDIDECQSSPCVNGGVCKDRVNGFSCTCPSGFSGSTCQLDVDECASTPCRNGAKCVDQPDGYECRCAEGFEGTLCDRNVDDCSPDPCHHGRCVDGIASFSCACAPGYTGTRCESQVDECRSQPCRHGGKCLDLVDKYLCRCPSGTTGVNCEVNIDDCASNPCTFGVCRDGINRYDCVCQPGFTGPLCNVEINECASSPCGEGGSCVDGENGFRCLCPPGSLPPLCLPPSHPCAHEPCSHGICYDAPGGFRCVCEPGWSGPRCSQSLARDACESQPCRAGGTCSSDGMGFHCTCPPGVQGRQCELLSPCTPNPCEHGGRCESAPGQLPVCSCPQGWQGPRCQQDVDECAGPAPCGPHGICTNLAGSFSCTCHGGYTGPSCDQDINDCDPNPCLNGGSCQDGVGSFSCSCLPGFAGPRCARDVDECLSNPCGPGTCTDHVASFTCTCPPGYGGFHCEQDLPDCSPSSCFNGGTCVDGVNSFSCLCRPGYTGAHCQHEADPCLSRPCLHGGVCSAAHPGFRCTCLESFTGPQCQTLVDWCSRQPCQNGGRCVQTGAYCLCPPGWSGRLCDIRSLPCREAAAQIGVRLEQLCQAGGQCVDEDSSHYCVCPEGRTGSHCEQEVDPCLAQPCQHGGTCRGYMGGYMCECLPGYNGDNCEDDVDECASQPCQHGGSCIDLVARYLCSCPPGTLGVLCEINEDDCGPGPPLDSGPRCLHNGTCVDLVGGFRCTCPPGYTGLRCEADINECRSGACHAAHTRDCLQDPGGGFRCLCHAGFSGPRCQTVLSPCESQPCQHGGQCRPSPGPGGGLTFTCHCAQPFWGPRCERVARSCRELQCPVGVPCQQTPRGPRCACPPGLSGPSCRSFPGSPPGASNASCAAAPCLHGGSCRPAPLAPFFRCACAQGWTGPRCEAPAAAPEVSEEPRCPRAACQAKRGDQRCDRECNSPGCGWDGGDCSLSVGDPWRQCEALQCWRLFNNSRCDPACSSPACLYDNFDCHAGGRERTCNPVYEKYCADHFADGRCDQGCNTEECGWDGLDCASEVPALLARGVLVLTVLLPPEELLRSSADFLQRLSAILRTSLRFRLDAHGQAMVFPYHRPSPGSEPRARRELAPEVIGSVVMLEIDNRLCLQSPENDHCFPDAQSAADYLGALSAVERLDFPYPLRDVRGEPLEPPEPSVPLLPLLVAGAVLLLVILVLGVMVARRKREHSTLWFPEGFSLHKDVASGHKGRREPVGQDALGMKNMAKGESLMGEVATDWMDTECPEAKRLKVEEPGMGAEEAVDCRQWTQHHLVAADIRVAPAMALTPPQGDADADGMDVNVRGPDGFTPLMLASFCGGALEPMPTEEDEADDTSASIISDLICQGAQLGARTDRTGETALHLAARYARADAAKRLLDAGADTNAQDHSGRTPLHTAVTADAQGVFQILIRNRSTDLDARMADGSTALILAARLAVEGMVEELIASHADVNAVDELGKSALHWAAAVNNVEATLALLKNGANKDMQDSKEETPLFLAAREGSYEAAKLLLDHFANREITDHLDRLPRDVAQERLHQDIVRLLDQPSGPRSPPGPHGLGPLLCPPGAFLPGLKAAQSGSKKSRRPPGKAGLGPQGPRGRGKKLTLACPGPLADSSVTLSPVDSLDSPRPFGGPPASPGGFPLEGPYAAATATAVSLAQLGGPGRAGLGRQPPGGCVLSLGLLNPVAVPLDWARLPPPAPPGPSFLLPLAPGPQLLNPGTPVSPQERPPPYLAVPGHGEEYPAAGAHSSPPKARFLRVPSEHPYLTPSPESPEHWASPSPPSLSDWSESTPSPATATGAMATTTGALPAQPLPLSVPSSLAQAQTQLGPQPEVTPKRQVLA
# [10] = probe aEGFR binding to arrayed compounds – biochemical, biotinylated probe, 635/667 nm fluorescence, primary screen (AID 1097); conditions: small-molecule microarray, higher = more signal;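 also: probe is a biotinylated anti-EGFR antibody binding compounds printed on slides; score combines fluorescence near 667 nm and signal to noise of each spot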
# [11] = system: Plasmodium falciparum Sir2 (PF13_0152, Sir2A); assay: Plasmodium falciparum Sir2A binding compounds – biochemical, small-molecule microarray, 635 nm fluorescence, primary screen (AID 1098); conditions: fluorescence 635 nm, higher = more signal;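 also: score merges spot fluorescence intensity with its signal-to-noise ratio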
# [12] = probe aDKK1 binding to arrayed compounds – biochemical, biotinylated probe, 635/667 nm fluorescence, primary screen (AID 1099); conditions: small-molecule microarray, higher = more signal;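 also: score merges 667nm spot fluorescence with signal to noise across triplicate slides; reference of the scale not given here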
# [13] = probe aCHRDL2 binding to arrayed compounds – biochemical, biotinylated probe, 635/667 nm fluorescence, primary screen (AID 1100); conditions: small-molecule microarray, higher = more signal
# [14] = change in splice reporter luminescence, either direction, cell-based, HEK293, spliceosome inhibition project, primary screen (AID 1101); conditions: HEK293 splicing luciferase reporter, 24 h, higher = more signal, called active from +8 up or from −8 down;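 also: HEK293 cells carrying a splicing-competent luciferase reporter gene; test concentration not given here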
# [15] = biological target: Fibroblast growth factor 10 (Homo sapiens) (UniProt O15520); assay: compounds binding fibroblast growth factor 10 – biochemical, small-molecule microarray, 635 nm fluorescence, primary screen (AID 1102); conditions: FGF10 binding, fluorescence 635 nm, higher = more signal
# Chain of Fibroblast growth factor 10 (Homo sapiens) (O15520 whole entry, looked up): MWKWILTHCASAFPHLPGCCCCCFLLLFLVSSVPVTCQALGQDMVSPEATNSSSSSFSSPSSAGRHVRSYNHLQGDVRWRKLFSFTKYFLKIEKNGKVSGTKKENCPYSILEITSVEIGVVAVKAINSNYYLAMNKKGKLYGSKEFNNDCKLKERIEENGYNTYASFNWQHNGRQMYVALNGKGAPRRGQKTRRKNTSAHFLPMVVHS
# [16] = system: glycogen synthase kinase-3 (GSK3A per assay name; protocol says GSK3B); assay: compounds binding glycogen synthase kinase-3 – biochemical, small-molecule microarray, 635 nm fluorescence, GSK3A, primary screen (AID 1103); conditions: fluorescence 635 nm, higher = more signal; also: the record names both GSK3A and GSK3B
# [17] = biological target: Epidermal growth factor receptor (Homo sapiens) (UniProt P00533); assay: compounds binding epidermal growth factor receptor – biochemical, small-molecule microarray, 635 nm fluorescence, primary screen (AID 1104); conditions: EGFR binding, higher = more signal;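 also: score merges 667 nm emission intensity with spot signal to noise over triplicate slides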
# Chain of Epidermal growth factor receptor (Homo sapiens) (P00533 whole entry, looked up): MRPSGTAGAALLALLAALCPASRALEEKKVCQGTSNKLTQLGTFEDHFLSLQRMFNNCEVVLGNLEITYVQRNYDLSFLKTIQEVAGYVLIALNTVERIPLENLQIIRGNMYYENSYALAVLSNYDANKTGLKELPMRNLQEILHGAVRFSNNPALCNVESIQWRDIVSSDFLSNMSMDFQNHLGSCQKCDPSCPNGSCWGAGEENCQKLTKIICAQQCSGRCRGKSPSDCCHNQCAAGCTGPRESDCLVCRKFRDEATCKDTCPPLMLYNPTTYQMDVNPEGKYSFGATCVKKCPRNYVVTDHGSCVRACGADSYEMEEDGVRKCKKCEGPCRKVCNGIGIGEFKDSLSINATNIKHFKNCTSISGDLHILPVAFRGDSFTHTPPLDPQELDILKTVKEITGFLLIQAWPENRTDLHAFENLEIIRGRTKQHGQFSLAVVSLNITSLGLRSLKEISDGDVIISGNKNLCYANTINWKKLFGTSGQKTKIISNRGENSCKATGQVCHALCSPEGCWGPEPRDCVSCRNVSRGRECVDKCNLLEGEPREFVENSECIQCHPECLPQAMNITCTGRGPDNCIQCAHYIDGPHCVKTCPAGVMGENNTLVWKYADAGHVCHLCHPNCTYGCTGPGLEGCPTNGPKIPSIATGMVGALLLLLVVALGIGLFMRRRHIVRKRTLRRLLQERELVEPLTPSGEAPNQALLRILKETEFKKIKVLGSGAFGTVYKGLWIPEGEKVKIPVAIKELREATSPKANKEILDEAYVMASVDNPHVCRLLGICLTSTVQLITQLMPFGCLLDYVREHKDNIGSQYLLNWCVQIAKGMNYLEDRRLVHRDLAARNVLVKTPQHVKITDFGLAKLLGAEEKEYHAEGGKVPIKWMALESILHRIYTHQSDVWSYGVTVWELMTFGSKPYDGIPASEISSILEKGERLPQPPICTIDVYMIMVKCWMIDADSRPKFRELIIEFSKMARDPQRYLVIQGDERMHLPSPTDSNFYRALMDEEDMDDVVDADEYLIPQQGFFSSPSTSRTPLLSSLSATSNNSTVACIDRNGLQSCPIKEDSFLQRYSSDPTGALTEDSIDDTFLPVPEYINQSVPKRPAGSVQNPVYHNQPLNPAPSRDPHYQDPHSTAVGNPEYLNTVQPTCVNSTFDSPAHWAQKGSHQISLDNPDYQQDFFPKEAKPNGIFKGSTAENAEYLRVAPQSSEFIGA
# [18] = biological target: Follistatin-related protein 3 (Homo sapiens) (UniProt O95633); assay: compounds binding follistatin-related protein 3 – biochemical, small-molecule microarray, 635 nm fluorescence, primary screen (AID 1105); conditions: FSTL3 binding, higher = more signal;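 also: score merges emission near 667 nm and signal to noise per printed spot across three slides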
# Chain of Follistatin-related protein 3 (Homo sapiens) (O95633 whole entry, looked up): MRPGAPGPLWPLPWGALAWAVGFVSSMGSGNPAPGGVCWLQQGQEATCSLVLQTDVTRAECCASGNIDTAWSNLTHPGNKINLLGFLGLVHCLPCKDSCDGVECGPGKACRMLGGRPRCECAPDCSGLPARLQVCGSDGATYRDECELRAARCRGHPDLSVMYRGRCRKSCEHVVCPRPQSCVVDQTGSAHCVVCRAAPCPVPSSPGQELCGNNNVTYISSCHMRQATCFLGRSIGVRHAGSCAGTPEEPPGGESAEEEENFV
# [19] = biological target: Dickkopf-related protein 1 (Homo sapiens) (UniProt O94907); assay: small molecules binding DKK1 protein – biochemical, small-molecule microarray, 635 nm fluorescence scan, primary screen (AID 1106); conditions: higher = more signal;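 also: score merges emission near 667 nm with signal to noise over three replicate slides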
# Chain of Dickkopf-related protein 1 (Homo sapiens) (O94907 whole entry, looked up): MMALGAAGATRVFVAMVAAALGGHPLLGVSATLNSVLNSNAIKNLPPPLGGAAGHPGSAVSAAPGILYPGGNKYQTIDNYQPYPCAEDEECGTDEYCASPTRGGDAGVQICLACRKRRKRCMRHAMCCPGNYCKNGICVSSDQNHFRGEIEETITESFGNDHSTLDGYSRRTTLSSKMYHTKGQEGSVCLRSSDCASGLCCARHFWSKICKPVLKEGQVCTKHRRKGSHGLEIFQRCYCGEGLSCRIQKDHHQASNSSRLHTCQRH
# [20] = system: Inhibin beta A chain (activin A); assay: small molecules binding activin A – biochemical, small-molecule microarray, 635 nm fluorescence scan, primary screen (AID 1107); conditions: INHBA, higher = more signal;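 also: mouse activin A protein probed at 4.33 µg/mL on printed slides; score merges bound-protein fluorescence near 667 nm with spot signal-to-noise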
SMILES,composite z-score [1],z-score [2],z-score [3],z-score [4],composite z-score [5],z-score [6],composite z-score [7],composite z-score [8],composite z-score [9],composite z-score [10],composite z-score [11],composite z-score [12],composite z-score [13],z-score [14],composite z-score [15],composite z-score [16],composite z-score [17],composite z-score [18],composite z-score [19],composite z-score [20]
CCOC(=O)C1=CCC(c2cccn2C(=O)OC(C)(C)C)N(S(=O)(=O)c2ccc(C)cc2)C1 (stereo not given),1.48,-0.0556 (inactive),0.69 (inactive),0.382 (inactive),3.36,-0.0304 (inactive),0.194,0.205,1,-0.0004,1.45,0.484,0.574,-0.799 (inactive),0.404,1.3,0.698,0.922,0.0815,1.46
O=C(CS)NCCCCCCNC(=O)[C@H]1C[C@H]2C(=O)NCC(=O)N2[C@H]1c1cccc(OCCO)c1,0.863,-0.573 (inactive),-0.372 (inactive),0.585 (inactive),2.47,1.25 (inactive),0.0657,0.6,0.471,-0.0612,1.09,-0.0292,-0.027,-2.02 (inactive),0.901,-0.21,0.696,0.604,0.602,0.665
COc1ccc(C(=O)Nc2ccc(CN3C(=O)[C@@]4(O[C@@H](CC(=O)N(CCO)Cc5ccccc5)[C@H]([Si](C)(C)c5ccc(OC)cc5)[C@H]4C)c4ccccc43)cc2)cc1,0.783,-0.884 (inactive),-0.504 (inactive),1.94 (inactive),1.5,1.68 (inactive),-0.116,1.55,0.217,0.0326,0.901,-0.0966,-0.351,-1.78 (inactive),0.201,-0.185,0.7,0.335,0.502,0.432
C=CCNC(=O)[C@H]1[C@@H]2C(=O)O[C@@H](c3ccccc3)[C@@H](c3ccccc3)N2[C@@H](c2ccc(OCCO)cc2)[C@]12C(=O)N(C(=O)OCCOC)c1ccc(C#CCNC(N)=O)cc12,1.55,1.91 (inactive),0.996 (inactive),4.55 (inactive),1.97,-0.121 (inactive),0.247,1.84,1.11,0.0173,1.27,0.02,0.687,0.0908 (inactive),1.3,0.998,0.686,0.989,0.998,0.823
CC(C)[Si](C#Cc1ccccc1)(O[C@H](c1ccccc1)c1cn(Cc2ccccc2)nn1)C(C)C,1.02,-1.94 (inactive),-19.9 (active),-2.28 (inactive),2.04,2.14 (inactive),-0.195,1.08,1.01,-0.133,1.56,0.191,-0.386,-1.97 (inactive),0.785,1.06,0.726,1.49,1.86,-0.165
COC(=O)[C@@]1(Cc2ccc(OC)cc2)[C@H]2c3cc(C(=O)N(C)C)n(Cc4c(CO)[nH]cc(C)c4=O)c3C[C@H]2CN1C(=O)c1ccccc1,-0.922,0.0886 (inactive),0.95 (inactive),-0.622 (inactive),3.22,-1.28 (inactive),0.334,0.0072,0.0193,0.215,0.258,0.899,0.731,0.323 (inactive),-0.17,0.664,0.0854,0.128,-0.14,0.779
COCCOC(=O)N1C(=O)[C@@]2(c3cc(C#CC4(O)CCCCCC4)ccc31)[C@H](C(N)=O)[C@H]1C(=O)O[C@H](c3ccccc3)[C@H](c3ccccc3)N1[C@@H]2c1ccc(OCCO)cc1,1.54,1.73 (inactive),-0.0624 (inactive),5.03 (inactive),2.51,0.662 (inactive),0.0723,1.2,1.09,0.104,0.804,0.527,0.668,-0.0691 (inactive),0.99,1.28,0.484,0.974,0.338,0.725
COc1ccc(C(=O)Nc2cccc(CN3C(=O)[C@]4(O[C@H](CC(=O)N(CCO)Cc5ccccc5)[C@@H]([Si](C)(C)c5ccc(OC)cc5)[C@@H]4C)c4ccccc43)c2)cc1,1.05,1.22 (inactive),0.706 (inactive),3.65 (inactive),1.69,0.854 (inactive),0.0553,0.701,0.255,-0.0251,1.12,-0.275,0.123,0.288 (inactive),1.11,-0.117,0.666,0.702,0.649,0.794
O=C1C2C=CC(C(O)C3CC=CCC3)N(Nc3ccc([N+](=O)[O-])cc3)C2C(=O)N1c1ccccc1 (stereo not given),1.41,-1.09 (inactive),0.531 (inactive),2.22 (inactive),3.22,0.0043 (inactive),0.486,0.7,1.06,0.298,0.811,1.47,1.03,0.809 (inactive),1,1.1,0.619,1.44,0.386,1.2
CC[C@@H](O[Si](C#C[Si](C(C)C)(C(C)C)C(C)C)(C(C)C)C(C)C)c1cn([C@H](C)c2ccccc2)nn1,0.991,0.685 (inactive),0.0803 (inactive),0.529 (inactive),0.382,0.612 (inactive),-0.148,0.391,0.785,-0.0332,0.43,0.0317,-0.328,0.242 (inactive),0.403,0.136,0.533,0.658,0.432,-0.142
CCCCCCc1nc(Cc2cc(OC)c(OC)c(OC)c2)c(C)c2c1[Si](C(C)C)(C(C)C)OC2,0.829,-0.42 (inactive),-1.61 (inactive),-0.0746 (inactive),0.377,1.59 (inactive),-0.0487,-0.0156,-0.143,0.0172,0.197,-0.1,-0.35,-2.3 (inactive),0.261,0.104,-0.0718,0.237,0.163,0.987
CCc1cccc(NC(=O)O[C@H]2[C@H](OC(=O)Nc3ccccc3-c3ccccc3)[C@H](OC(=O)Nc3ccccc3-c3ccccc3)[C@@H](OC)O[C@@H]2CO)c1,1.55,1.95 (inactive),1.31 (inactive),0.423 (inactive),2.91,-1.08 (inactive),0.229,1.48,1.05,-0.0232,0.477,0.632,0.444,1.93 (inactive),1.45,1.34,0.851,1.31,0.635,0.838
COCCOC(=O)N1C(=O)[C@@]2(c3cc(C#CCNC(N)=O)ccc31)[C@H](C(=O)N1CCN(c3ncccn3)CC1)[C@H]1C(=O)O[C@H](c3ccccc3)[C@H](c3ccccc3)N1[C@@H]2c1ccc(O)cc1,-0.479,-0.357 (inactive),-0.562 (inactive),0.0816 (inactive),1.37,-0.324 (inactive),-0.547,-1.27,-0.637,-0.384,0.505,-0.326,-0.47,-0.428 (inactive),-0.735,-0.438,-1.14,-0.997,-1.92,-0.853
CCCCC(=C=CC[C@H](O)c1ccccc1OCCO)CCO,0.95,0.149 (inactive),-0.211 (inactive),-0.34 (inactive),1.04,0.288 (inactive),-0.19,-0.0419,-0.102,-0.0664,0.653,-0.182,-0.0244,-0.25 (inactive),0.27,-0.123,-0.689,-0.569,-0.429,0.754
O=C1O[C@H](c2ccccc2)[C@H](c2ccccc2)N2[C@H]1[C@@H](C(=O)N1CCN(c3ncccn3)CC1)[C@]1(C(=O)Nc3ccc(C#CC4(O)CCCCCC4)cc31)[C@H]2c1ccc(O)cc1,1.55,0.736 (inactive),-0.391 (inactive),1.21 (inactive),2.57,2.61 (inactive),-0.209,1.2,1.11,-0.0225,1.54,0.111,-0.156,-0.262 (inactive),0.989,1,0.241,0.764,0.185,0.0022
COc1ccc(NN2C(C(O)c3ccccc3)C=CC3C(=O)N(C4CCCCC4)C(=O)C32)cc1 (stereo not given),1.56,-0.0673 (inactive),0.991 (inactive),1.34 (inactive),3.34,0.0456 (inactive),0.107,1.08,1.06,0.0953,1.25,0.535,0.291,-1.18 (inactive),1.24,1.28,0.122,1.21,0.453,0.786
C=CC[C@@]1(C(=O)NCCCOC)N=C(c2ccc(OCCCO)cc2)O[C@@H]1c1ccccc1CN=[N+]=[N-],1.55,-0.759 (inactive),-0.0094 (inactive),-0.966 (inactive),2.35,1.1 (inactive),0.258,1.01,1.12,0.0914,1.5,0.739,0.772,-0.226 (inactive),1.38,1.31,0.0652,1.2,-0.0117,1.14
[N-]=[N+]=Nc1ccccc1C[C@]1(C(=O)N2CCCCC2)N=C(c2ccc(OCCCO)cc2)O[C@H]1c1ccccc1,1.33,-0.44 (inactive),-9.22 (active),0.926 (inactive),2.74,1 (inactive),0.131,0.595,1.1,0.279,1.46,1.01,1.11,-0.117 (inactive),1.25,0.952,0.102,0.616,0.26,0.781
